In PubChem BioAssay (EPA / NIEHS):
The source made the active and inactive calls. Rule for the calls: active = hit-call score of the fitted dose curve at least 0.9, where 1 is the maximum; inconclusive = response in the unintended direction; inactive = score below 0.9.

Molecular target: Estrogen receptor beta (Homo sapiens) (UniProt Q92731)
Test: OT_ER_ERbERb_1440: Odyssey Thera (OT) 24-hour HEK293T Protein-Complementation Assay for Estrogen Receptor-beta/-beta Homodimer (AID 2283380);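 note: scored as signal increase over DMSO baseline for both agonists and antagonists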
Experimental: OT_ER_ERbERb_1440 is a cell-based assay that uses HEK293T, a human kidney cell line, with measurements taken at 24 hours after chemical dosing in a 384-well plate.OT_ER_ERbERb_1440 is one of one assay component(s) measured or calculated from the OT_ER_ERbERb_1440 assay. It is designed to make measurements of protein fragment complementation, a form of binding reporter, as detected with fluorescence intensity signals by Protein-fragment Complementation technology.Data from the assay component OT_ER_ERbERb_1440 was analyzed into 1 assay endpoint. This assay endpoint, OT_ER_ERbERb_1440, was analyzed in the positive analysis fitting direction relative to DMSO as the negative control and baseline of activity. Using a type of binding reporter, measures of receptor for gain-of-signal activity can be used to understand the binding at the pathway-level as they relate to the gene ESR2. Furthermore, this assay endpoint can be referred to as a primary readout, because the performed assay has only produced 1 assay endpoint. To generalize the intended target to other relatable targets, this assay endpoint is annotated to the nuclear receptor intended target family, where the subfamily is steroidal.
Protein-fragment complementation assay, or PCA, is a method for the identification and quantification of protein-protein interactions. In the PCA, the proteins of interest ("bait" and "prey") are each covalently linked to fragments of a third protein (e.g. DHFR, which acts as a "reporter"). Interaction between the bait and the prey proteins brings the fragments of the reporter protein in close proximity to allow them to form a functional reporter protein whose activity can be measured. The OT ER beta / ER beta assay is a homodimer PCA of the ligand binding domain (LBD; amino acids 310-547) of human ER beta stably expressed in HEK293T cells. […] Cells are fixed in 4 percent formaldehyde and stained with Draq5 (BioStatus) to identify cells prior to signal detection. Fluorescent signal in the basal state of the assay is very low and is primarily punctuate and cytoplasmic. Modulation of this assay is quantified as an increase in mean fluorescence intensity in the nucleus (for agonists) or in the nucleus and cytoplasm (antagonists) relative to vehicle controls, and can be quantified on a high content imaging device or a laser scanning cytometer. The latter instrument is favored for this assay because of the rapid mode of data acquisition, the ability to acquire data from the entire cell population in a well (as opposed to a fraction of the well on the high content devices) and the larger dynamic range typically achieved with this instrument. To assess sensitivity of the ER beta/ER beta LBD assay to ligand, cells were treated with the ER agonist 17- beta-estradiol (E2) in 10-point concentration- response format for 24 hours and monitored response on a laser scanning plate cytometer (Acumen eX3; TTP Lab Tech).

Estrogen receptor beta (Homo sapiens), sequence (Q92731 whole entry, looked up): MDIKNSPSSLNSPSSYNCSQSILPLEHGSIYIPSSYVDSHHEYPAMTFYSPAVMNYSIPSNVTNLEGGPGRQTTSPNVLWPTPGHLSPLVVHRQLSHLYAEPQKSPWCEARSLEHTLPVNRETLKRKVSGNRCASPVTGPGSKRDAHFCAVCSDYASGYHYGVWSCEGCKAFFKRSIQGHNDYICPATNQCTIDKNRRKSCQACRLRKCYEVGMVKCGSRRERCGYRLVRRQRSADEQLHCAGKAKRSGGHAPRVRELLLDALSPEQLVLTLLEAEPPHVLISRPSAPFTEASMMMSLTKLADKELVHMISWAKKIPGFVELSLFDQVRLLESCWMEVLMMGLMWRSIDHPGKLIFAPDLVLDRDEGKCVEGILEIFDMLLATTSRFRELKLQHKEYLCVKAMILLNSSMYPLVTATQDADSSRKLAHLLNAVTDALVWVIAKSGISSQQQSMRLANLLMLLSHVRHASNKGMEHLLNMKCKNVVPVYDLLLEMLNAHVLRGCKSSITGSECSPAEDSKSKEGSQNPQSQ

Row | Compound | outcome | AC50
1 | Cc1cc(C)c(C2=C(OC(=O)CC(C)(C)C)C3(CCCC3)OC2=O)c(C)c1 | inactive | –
2 | CCOC(=O)NC(=S)Nc1ccccc1NC(=S)NC(=O)OCC | inactive | –
3 | CC(C)[C@@H](C(=O)O[C@@H](C#N)c1cccc(Oc2ccccc2)c1)c1ccc(Cl)cc1 | inactive | –
4 | CN(C)N | inactive | –
5 | O=C(CCl)c1ccccc1 | inactive | –
6 | Cc1ccc(C)c2ccccc12 | inactive | –
7 | CCCC=NO | inactive | –
8 | c1cc[n+]2c(c1)-c1cccc[n+]1CC2 | inactive | –
9 | O=P(O)(Oc1ccccc1)Oc1ccccc1 | inactive | –
10 | Nc1cc(Cl)cc(Cl)c1 | inactive | –
11 | C=CC(=O)OCC(CC)CCCC (stereo not given) | inactive | –
12 | CCOC(=O)C1OC1(C)c1ccccc1 (stereo not given) | – | 37.3 µM (active)
13 | CCCCCCCCCCCCCCCC[N+](C)(C)C | inactive | –
14 | CCC(=O)c1ccc(Cl)cc1 | inactive | –
15 | CC(C)(O)C#N | inactive | –
16 | O=C=Nc1ccccc1 | inactive | –
17 | O=CNC(N1CCN(C(NC=O)C(Cl)(Cl)Cl)CC1)C(Cl)(Cl)Cl (stereo not given) | inactive | –
18 | CCOP(O)OCC | inactive | –
19 | c1ccc(P(c2ccccc2)c2ccccc2)cc1 | inactive | –
20 | O=C1Nc2ccc(Cl)cc2C(c2ccccc2)=NC1O (stereo not given) | inactive | –

Row | Compound | outcome | AC50
21 | CC(C)c1ccc(O)cc1 | – | 50 µM (active)
22 | C=CC(=O)OCCO | inactive | –
23 | CC(=O)c1cc2c(cc1C)C(C)(C)C(C)CC2(C)C (stereo not given) | – | 12.5 µM (active)
24 | CC[N+](=O)[O-] | inactive | –
25 | CC(Cc1ccc(C(C)(C)C)cc1)CN1C[C@@H](C)O[C@@H](C)C1 (stereo not given in full) | inactive | –
26 | CNC(=N[N+](=O)[O-])NCC1CCOC1 (stereo not given) | inactive | –
27 | Nc1ccc(Cl)c(Cl)c1 | inactive | –
28 | CC(O)CN(CC(C)O)CC(C)O (stereo not given) | inactive | –
29 | CCOP(=O)(OCC)OCC | inactive | –
30 | CCC1CCC(=O)O1 (stereo not given) | inactive | –
31 | CN(C)C(=O)C(c1ccccc1)c1ccccc1 | inactive | –
32 | O=C(NC(=O)c1c(F)cccc1F)Nc1ccc(Oc2ccc(C(F)(F)F)cc2Cl)cc1F | inactive | –
33 | CC(=O)C=Cc1ccccc1 | inactive | –
34 | O=S(=O)(O)OOS(=O)(=O)O | inactive | –
35 | CC(C)(c1cc(Cl)c(O)c(Cl)c1)c1cc(Cl)c(O)c(Cl)c1 | inactive | –
36 | CCOP(=O)(OCC)Oc1ccc([N+](=O)[O-])cc1 | inactive | –
37 | O=C(O)CCl | inactive | –
38 | COc1cc(OC)nc(Oc2cccc(Oc3nc(OC)cc(OC)n3)c2C(=O)O)n1 | inactive | –
39 | CCc1cccc(C)c1N(C(=O)CCl)[C@@H](C)COC | inactive | –
40 | CC1(C)[C@H](C(=O)O[C@H](C#N)c2cccc(Oc3ccccc3)c2)[C@@H]1C=C(Br)Br | inactive | –
